{
  "source": "PubChem BioAssay AID1159580",
  "about": "(chemical genetic matrix, 2015)",
  "experiment": "chemical genetic growth profiling, strain panel (AID 1159580);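 note: tested at 20 µM; growth read once vehicle control cultures reached saturation at 30 °C; 1 = growth at the plate median or of vehicle wells; lower values mean less growth of the strain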",
  "conditions": "S. cerevisiae deletion strains, growth OD",
  "note": "In all, about 5,500 compounds went through this assay and about 2,000 (36%) were called active. Not shown: some 18% with an inconclusive outcome. The list shows a part of the results. A number with no mark means an inactive call. Cut-off read from the data, not from the text of the source: active = normalized growth mostly below about 0.91 (no sharp cut-off); inconclusive = no clear call, values can overlap the other calls; inactive = mostly above about 0.92.",
  "data": [
    {"smiles": "CC(C)Cc1ccc(C(C)C(=O)Nc2nn(C)c3ccccc23)cc1", "note": "(stereo not given)", "values": [
      {"measurement": "normalized growth", "setting": "locus YAR019C, strain CDC15, hits give low values", "value": 0.993},
      {"measurement": "normalized growth", "setting": "locus YBL105C, strain PKC1, hits give low values", "value": 0.986},
      {"measurement": "normalized growth", "setting": "locus YBR135W, strain CKS1, hits give low values", "value": 0.974},
      {"measurement": "normalized growth", "setting": "locus YBR136W, strain MEC1, hits give low values", "value": 0.99},
      {"measurement": "normalized growth", "setting": "locus YBR160W, strain CDC28, hits give low values", "value": 0.984},
      {"measurement": "normalized growth", "setting": "locus YDL017W, strain CDC7, hits give low values", "value": 0.967},
      {"measurement": "normalized growth", "setting": "locus YDL028C, strain MPS1, hits give low values", "value": 0.997},
      {"measurement": "normalized growth", "setting": "locus YDL101C, strain DUN1, hits give low values", "value": 0.993},
      {"measurement": "normalized growth", "setting": "locus YDL108W, strain KIN28, hits give low values", "value": 0.992},
      {"measurement": "normalized growth", "setting": "locus YDL132W, strain cdc53, hits give low values", "value": 0.998},
      {"measurement": "normalized growth", "setting": "locus YDL214C, strain PRR2, hits give low values", "value": 0.931},
      {"measurement": "normalized growth", "setting": "locus YDR054C, strain cdc34, hits give low values", "value": 0.968},
      {"measurement": "normalized growth", "setting": "locus YDR226W, strain ADK1, hits give low values", "value": 0.991},
      {"measurement": "normalized growth", "setting": "locus YDR477W, strain SNF1, hits give low values", "value": 0.932},
      {"measurement": "normalized growth", "setting": "locus YER123W, strain YCK3, hits give low values", "value": 0.922},
      {"measurement": "normalized growth", "setting": "locus YER133W, strain GLC7, hits give low values", "value": 0.945},
      {"measurement": "normalized growth", "setting": "locus YFL009W, strain cdc4, hits give low values", "value": 0.985},
      {"measurement": "normalized growth", "setting": "locus YFL029C, strain CAK1, hits give low values", "value": 0.994},
      {"measurement": "normalized growth", "setting": "locus YFR003C, strain YPI1, hits give low values", "value": 0.993},
      {"measurement": "normalized growth", "setting": "locus YFR019W, strain FAB1, hits give low values", "value": 0.962},
      {"measurement": "normalized growth", "setting": "locus YFR028C, strain CDC14, hits give low values", "value": 0.988},
      {"measurement": "normalized growth", "setting": "locus YGR040W, strain KSS1, hits give low values", "value": 0.915},
      {"measurement": "normalized growth", "setting": "locus YGR052W, strain FMP48, hits give low values", "value": 0.983},
      {"measurement": "normalized growth", "setting": "locus YGR092W, strain DBF2, hits give low values", "value": 0.931},
      {"measurement": "normalized growth", "setting": "locus YHR030C, strain SLT2, hits give low values", "value": 0.944},
      {"measurement": "normalized growth", "setting": "locus YHR079C, strain IRE1, hits give low values", "value": 0.945},
      {"measurement": "normalized growth", "setting": "locus YHR082C, strain KSP1, hits give low values", "value": 0.94},
      {"measurement": "normalized growth", "setting": "locus YHR205W, strain SCH9, hits give low values", "value": 0.909},
      {"measurement": "normalized growth", "setting": "locus YIL147C, strain SLN1, hits give low values", "value": 0.989},
      {"measurement": "normalized growth", "setting": "locus YJL095W, strain BCK1, hits give low values", "value": 0.965},
      {"measurement": "normalized growth", "setting": "locus YJL128C, strain PBS2, hits give low values", "value": 0.948},
      {"measurement": "normalized growth", "setting": "locus YJL157C, strain FAR1, hits give low values", "value": 0.942},
      {"measurement": "normalized growth", "setting": "locus YJR016C, strain ILV3, hits give low values", "value": 0.99},
      {"measurement": "normalized growth", "setting": "locus YJR066W, strain TOR1 (second series), hits give low values", "value": 0.902},
      {"measurement": "normalized growth", "setting": "locus YJR066W, strain TOR1, hits give low values", "value": 0.982},
      {"measurement": "normalized growth", "setting": "locus YKL048C, strain ELM1, hits give low values", "value": 0.965},
      {"measurement": "normalized growth", "setting": "locus YKL067W, strain YNK1, hits give low values", "value": 0.939},
      {"measurement": "normalized growth", "setting": "locus YKL101W, strain HSL1, hits give low values", "value": 0.933},
      {"measurement": "normalized growth", "setting": "locus YKL193C, strain SDS22, hits give low values", "value": 0.975},
      {"measurement": "normalized growth", "setting": "locus YKL203C, strain TOR2, hits give low values", "value": 0.981},
      {"measurement": "normalized growth", "setting": "locus YLR113W, strain HOG1, hits give low values", "value": "0.855 (active)"},
      {"measurement": "normalized growth", "setting": "locus YLR133W, strain CKI1, hits give low values", "value": 0.93},
      {"measurement": "normalized growth", "setting": "locus YLR403W, strain SFP1, hits give low values", "value": 0.772},
      {"measurement": "normalized growth", "setting": "locus YML070W, strain DAK1, hits give low values", "value": 0.918},
      {"measurement": "normalized growth", "setting": "locus YMR001C, strain CDC5, hits give low values", "value": 0.973},
      {"measurement": "normalized growth", "setting": "locus YMR205C, strain PFK2 (second series), hits give low values", "value": 0.928},
      {"measurement": "normalized growth", "setting": "locus YMR277W, strain FCP1, hits give low values", "value": 0.975},
      {"measurement": "normalized growth", "setting": "locus YNL006W, strain LST8, hits give low values", "value": 0.993},
      {"measurement": "normalized growth", "setting": "locus YNL020C, strain ARK1, hits give low values", "value": 0.935},
      {"measurement": "normalized growth", "setting": "locus YNL161W, strain CBK1, hits give low values", "value": 0.991},
      {"measurement": "normalized growth", "setting": "locus YNL183C, strain NPR1, hits give low values", "value": 0.927},
      {"measurement": "normalized growth", "setting": "locus YNL207W, strain RIO2, hits give low values", "value": 0.976},
      {"measurement": "normalized growth", "setting": "locus YNL222W, strain SSU72, hits give low values", "value": 0.99},
      {"measurement": "normalized growth", "setting": "locus YNL307C, strain MCK1 (second series), hits give low values", "value": 0.944},
      {"measurement": "normalized growth", "setting": "locus YOL078W, strain AVO1, hits give low values", "value": 0.987},
      {"measurement": "normalized growth", "setting": "locus YOL136C, strain PFK27, hits give low values", "value": 0.916},
      {"measurement": "normalized growth", "setting": "locus YOR061W, strain CKA2, hits give low values", "value": 0.938},
      {"measurement": "normalized growth", "setting": "locus YOR119C, strain RIO1, hits give low values", "value": 0.988},
      {"measurement": "normalized growth", "setting": "locus YOR231W, strain MKK1, hits give low values", "value": 0.896},
      {"measurement": "normalized growth", "setting": "locus YOR329C, strain SCD5, hits give low values", "value": 0.99},
      {"measurement": "normalized growth", "setting": "locus YPL031C, strain PHO85, hits give low values", "value": 0.941},
      {"measurement": "normalized growth", "setting": "locus YPL153C, strain RAD53, hits give low values", "value": 0.934},
      {"measurement": "normalized growth", "setting": "locus YPL204W, strain HRR25, hits give low values", "value": 0.906},
      {"measurement": "normalized growth", "setting": "locus YPL209C, strain IPL1, hits give low values", "value": 0.982},
      {"measurement": "normalized growth", "setting": "locus YPL256C, strain CLN2, hits give low values", "value": 0.88},
      {"measurement": "normalized growth", "setting": "locus YPR025C, strain CCL1, hits give low values", "value": 0.986},
      {"measurement": "normalized growth", "setting": "locus YPR106W, strain ISR1, hits give low values", "value": 0.979},
      {"measurement": "normalized growth", "setting": "locus YPR111W, strain DBF20, hits give low values", "value": 0.955},
      {"measurement": "normalized growth", "setting": "strain NNK1, hits give low values", "value": 0.98},
      {"measurement": "normalized growth", "setting": "strain TSCII, hits give low values", "value": 0.992}
    ]}
  ]
}
